Assay results published in paper PMC12864922, “TDP-43 directly inhibits mRNA accumulation in neurites through modulation of mRNA stability”.
In all, about 9,900 sequences were measured (“r (bound/input frequency ratio)”: median about 0.7, highest 2% from about 6.5 on). The entries come from a sample that favours the highest values as a whole.

B1: ENSMUSG00000022095.66|Fam160b2 (ssRNA)
RNA: GGGAGUUCUACAGUCCGACGAUCGCUUCGAUAUCCGCAUGCUAACAACUCCAGGGGCCAGGGAGAUGAACUGCUGUCUUUGAGGCUGGCUAAAAAAACAAUCCAGUCCAGAGAGAUGGGGAGGGGGGGAGCAAGAACCCUGUCUGUUACAUUAGGUAUCAUGGAAGCUGCUAAGACUCGGCAGGUUUCUCCGAGGCUUCACGAACAGUAGUGGAGGAGACAGAGGAGGAGGCUGAGGGGAAGCCCCCUCUUCCUGCUCUACCCUCCUGGAGGCUGUUGCAAAAUUCCCAACUGCCUCCUGGCACUCUUGCGGUCGCACUAGUGUGGAAUUCUCGGGUGUCAAGG
B2: ENSMUSG00000004113.466|Cacna1b (ssRNA)
RNA: GGGAGUUCUACAGUCCGACGAUCGCUUCGAUAUCCGCAUGCUAUGAAGGUUUGUCGCAAAAAUUUAUAUUUAACAGUGUUGAGAGAGAGAGAGAGAGAGCGAGAGAGAGAGAGAUCCAGUCAUGCAACACAAAUGGGAUCUACUUUUAAACAACAGUCCUUUGACUAGUUUGCUGCCUGAAUAAUAUUUACAAACUAAACUUUGGAUUCUGCUCUUGUUUCUACAAUGAUUUUUUGUAUAAAGCAAAGUCCUUGGAUUAAAUAAAAACAACCCAAAAAAAAAAUCAAAAUCAAAACCCAGGAUCUCUUGCGGUCGCACUAGUGUGGAAUUCUCGGGUGUCAAGG
B3: ENSMUSG00000031028.203|Tub|203:207;209:214 (ssRNA)
RNA: GGGAGUUCUACAGUCCGACGAUCGCUUCGAUAUCCGCAUGCUAUCCUUUCUCUUCCCAGUUCCAGAGAUGAAACCCCUCCGAGUUAAUGUAUAAGGUUGGAAACCUUUCAGUAGGGAAUCAGGCAGUUCCCUGUUGAAAGUUGUCUGAGUUUUUGCACACCAUUCUGAUCUGAUGUGGCCUGUGCCUGGCUCCUCUAUGAGGACUUCGAGCUGUGCACAGACCUUAGCAGGACCACUGCACACUUACACACACACACACAGGCAGCCCAAGGGUUCUGGGGCUGGGCUUGGACACGCCCUCCACUCUUGCGGUCGCACUAGUGUGGAAUUCUCGGGUGUCAAGG
B4: ENSMUSG00000061578.408|Ksr2 (ssRNA)
RNA: GGGAGUUCUACAGUCCGACGAUCGCUUCGAUAUCCGCAUGCUAAUCAGUCUCUUCCCGGAGGAAGCAUCCGGGGGAAAUGUAUUCCUUCGCCCUGCAAGGAGCCAAUGGGAAGAGAGGGGACCAUAUAGUUAGAGACAUUCCCUACCCCCCGACCACUGACCCGUCCAGACCCUCGCUUCUUACAAUGCCUCUUCUUCUGCCAGACCAGCCACCUGCCCCACUAACACCAAAUGGCUUCUGUCCCUGCUUCACGUUGCAAAUCCUUCAAGACAGAAGUUUCAGAGGGGAUAGUUCCUUCUAACCUCUUGCGGUCGCACUAGUGUGGAAUUCUCGGGUGUCAAGG

Each binder was assayed against TDP-43 (Homo sapiens, UniProt Q13148 1-414) (assay: RNA Bind-n-Seq with designed 260-mer pool; 25 mM Tris-HCl, 150 mM KCl, 3 mM MgCl2, BSA (printed 500 mg/mL), 20 units/mL SUPERase IN; pH not stated; 500 nM RNA pool, 1 h, 4 C; TDP-43 5, 50, 500 nM; high values mean tight binding). Conditions: protein: recombinant; tags: SBP (GST cleaved off with PreScission; pGEX-GST-SBP).
How it was run: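 In 25 mM Tris-HCl, 150 mM KCl, 3 mM MgCl2, BSA and SUPERase IN, 500 nM of an in vitro-transcribed 260-nt 3′ UTR oligo pool was incubated for 1 h at 4 °C with SBP-tagged TDP-43 (5, 50 or 500 nM) captured on streptavidin beads. RNA remaining after washes was biotin-eluted, reverse transcribed, PCR-amplified and sequenced. Binding, R, is the bound-sample abundance of each oligo, normalized to mapped reads, divided by its abundance in input. Each duplicate used a separate, independent protein batch.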

TDP-43, sequence (Q13148 whole entry): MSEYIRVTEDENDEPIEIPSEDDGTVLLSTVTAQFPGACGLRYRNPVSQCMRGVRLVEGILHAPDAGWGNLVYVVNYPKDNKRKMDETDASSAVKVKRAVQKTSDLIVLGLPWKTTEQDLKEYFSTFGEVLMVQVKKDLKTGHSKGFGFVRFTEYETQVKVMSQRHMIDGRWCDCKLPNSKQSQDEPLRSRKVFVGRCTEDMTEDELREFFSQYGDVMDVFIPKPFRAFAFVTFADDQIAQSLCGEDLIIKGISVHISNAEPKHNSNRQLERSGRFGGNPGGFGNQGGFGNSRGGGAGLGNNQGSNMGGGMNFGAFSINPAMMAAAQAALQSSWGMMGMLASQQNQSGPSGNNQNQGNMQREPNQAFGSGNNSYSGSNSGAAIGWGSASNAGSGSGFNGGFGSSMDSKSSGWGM

Row | Binder | binding signal
1 | B1 | 0.965 R (bound/input frequency ratio)
2 | B2 | 0.589 R (bound/input frequency ratio)
3 | B3 | 1.57 R (bound/input frequency ratio)
4 | B4 | 1.09 R (bound/input frequency ratio)
